# ± gives the standard deviation of the averaged measurements.
# Legend:
# Assay in all cases: promoter activity interaction Z-score (Lux/OD deviation from empty-vector control); higher = stronger promoter induction by the compound
# [1] = test system: E. coli BW25113 acrABp lux reporter
# Procedure, shortened: (§1)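 Four 1:2 dilutions of each compound were tested in biological duplicates on E. coli BW25113 carrying low-copy luxCDABE promoter reporters, either wild type or deleted for one of three genes. Cultures of 40 µl LB Lennox in 384-well plates were kept at 37°C and read for OD600 and luminescence every 30 min for 12 h. Integration windows were 0–8 h for wild type and 1–9 h for deletion strains, and wells under 10% of the median growth value were discarded. The score is a Z-transformed residual of growth-normalised luminescence relative to a control fit.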
# [2] = test system: E. coli BW25113 marRABp lux reporter
# Procedure, shortened: as §1
# [3] = test system: E. coli BW25113 micFp lux reporter
# Procedure, shortened: as §1
# [4] = test system: E. coli BW25113 ompFp lux reporter
# Procedure, shortened: as §1
# [5] = test system: E. coli BW25113 robp lux reporter
# Procedure, shortened: as §1
# [6] = test system: E. coli BW25113 soxSp lux reporter
# Procedure, shortened: as §1
# [7] = test system: E. coli BW25113 tolCp lux reporter
# Procedure, shortened: as §1
# [8] = 0.063 µg/ml, genetic background: wild type
# [9] = 0.063 µg/ml, genetic background: ΔmarA
# [10] = 0.063 µg/ml, genetic background: Δrob
# [11] = 0.063 µg/ml, genetic background: ΔsoxS
# [12] = 0.13 µg/ml, genetic background: wild type
# [13] = 0.13 µg/ml, genetic background: ΔmarA
# [14] = 0.13 µg/ml, genetic background: Δrob
# [15] = 0.13 µg/ml, genetic background: ΔsoxS
# [16] = 0.25 µg/ml, genetic background: wild type
# [17] = 0.25 µg/ml, genetic background: ΔmarA
# [18] = 0.25 µg/ml, genetic background: Δrob
# [19] = 0.25 µg/ml, genetic background: ΔsoxS
# [20] = 0.51 µg/ml, genetic background: wild type
# [21] = 0.51 µg/ml, genetic background: ΔmarA
# [22] = 0.51 µg/ml, genetic background: Δrob
# [23] = 0.51 µg/ml, genetic background: ΔsoxS
compound,measurement,setting,value
N=C(NCCCCCCNC(=N)NC(=N)Nc1ccc(Cl)cc1)NC(=N)Nc1ccc(Cl)cc1 [Chlorhexidine],promoter activity interaction Z-score,[1]; [8],0.528 ± 0.15
same,promoter activity interaction Z-score,[1]; [9],0.456 ± 1.1
same,promoter activity interaction Z-score,[1]; [10],-0.0468 ± 0.34
same,promoter activity interaction Z-score,[1]; [11],-0.413 ± 0.67
same,promoter activity interaction Z-score,[1]; [12],0.229 ± 0.18
same,promoter activity interaction Z-score,[1]; [13],-0.312 ± 0.48
same,promoter activity interaction Z-score,[1]; [14],-0.0734 ± 0.14
same,promoter activity interaction Z-score,[1]; [15],0.339 ± 0.46
same,promoter activity interaction Z-score,[1]; [16],0.27 ± 0.26
same,promoter activity interaction Z-score,[1]; [17],-0.147 ± 0.57
same,promoter activity interaction Z-score,[1]; [18],0.135 ± 0.15
same,promoter activity interaction Z-score,[1]; [19],0.108 ± 0.19
same,promoter activity interaction Z-score,[1]; [20],-0.0541 ± 0.33
same,promoter activity interaction Z-score,[1]; [21],0.0169 ± 0.15
same,promoter activity interaction Z-score,[1]; [22],0.0299 ± 0.11
same,promoter activity interaction Z-score,[1]; [23],0.236 ± 0.23
same,promoter activity interaction Z-score,[2]; [8],-0.0555 ± 0.078
same,promoter activity interaction Z-score,[2]; [9],0.0409 ± 0.0035
same,promoter activity interaction Z-score,[2]; [10],0.173 ± 0.2
same,promoter activity interaction Z-score,[2]; [11],0.0219 ± 0.055
same,promoter activity interaction Z-score,[2]; [12],-0.193 ± 0.069
same,promoter activity interaction Z-score,[2]; [13],-0.0353 ± 0.43
same,promoter activity interaction Z-score,[2]; [14],0.0384 ± 0.087
same,promoter activity interaction Z-score,[2]; [15],0.0405 ± 0.19
same,promoter activity interaction Z-score,[2]; [16],0.0425 ± 0.12
same,promoter activity interaction Z-score,[2]; [17],-0.101 ± 0.24
same,promoter activity interaction Z-score,[2]; [18],0.121 ± 0.2
same,promoter activity interaction Z-score,[2]; [19],0.165 ± 0.33
same,promoter activity interaction Z-score,[2]; [20],-0.283 ± 0.1
same,promoter activity interaction Z-score,[2]; [21],0.127 ± 0.37
same,promoter activity interaction Z-score,[2]; [22],-0.0583 ± 0.11
same,promoter activity interaction Z-score,[2]; [23],0.00237 ± 0.085
same,promoter activity interaction Z-score,[3]; [8],-0.138 ± 0.035
same,promoter activity interaction Z-score,[3]; [9],0.119 ± 0.018
same,promoter activity interaction Z-score,[3]; [10],-0.0387 ± 0.0014
same,promoter activity interaction Z-score,[3]; [11],-0.423 ± 0.21
same,promoter activity interaction Z-score,[3]; [12],-0.207 ± 0.061
same,promoter activity interaction Z-score,[3]; [13],-0.0564 ± 0.12
same,promoter activity interaction Z-score,[3]; [14],-0.0382 ± 0.027
same,promoter activity interaction Z-score,[3]; [15],-0.0137 ± 0.079
same,promoter activity interaction Z-score,[3]; [16],0.112 ± 0.098
same,promoter activity interaction Z-score,[3]; [17],-0.0647 ± 0.035
same,promoter activity interaction Z-score,[3]; [18],-0.172 ± 0.038
same,promoter activity interaction Z-score,[3]; [19],-0.0807 ± 0.32
same,promoter activity interaction Z-score,[3]; [20],-0.4228 ± 0.0029
same,promoter activity interaction Z-score,[3]; [21],-0.153 ± 0.15
same,promoter activity interaction Z-score,[3]; [22],-0.204 ± 0.03
same,promoter activity interaction Z-score,[3]; [23],0.196 ± 0.032
same,promoter activity interaction Z-score,[4]; [8],0.348 ± 0.12
same,promoter activity interaction Z-score,[4]; [9],0.307 ± 0.032
same,promoter activity interaction Z-score,[4]; [10],0.502 ± 0.096
same,promoter activity interaction Z-score,[4]; [11],0.129 ± 0.63
same,promoter activity interaction Z-score,[4]; [12],0.528 ± 0.026
same,promoter activity interaction Z-score,[4]; [13],-0.185 ± 0.099
same,promoter activity interaction Z-score,[4]; [14],0.2991 ± 0.00077
same,promoter activity interaction Z-score,[4]; [15],0.714 ± 0.18
same,promoter activity interaction Z-score,[4]; [16],0.176 ± 0.12
same,promoter activity interaction Z-score,[4]; [17],0.161 ± 0.18
same,promoter activity interaction Z-score,[4]; [18],0.332 ± 0.15
same,promoter activity interaction Z-score,[4]; [19],0.376 ± 0.19
same,promoter activity interaction Z-score,[4]; [20],0.552 ± 0.14
same,promoter activity interaction Z-score,[4]; [21],0.909 ± 0.66
same,promoter activity interaction Z-score,[4]; [22],0.866 ± 0.037
same,promoter activity interaction Z-score,[4]; [23],1.02 ± 0.32
same,promoter activity interaction Z-score,[5]; [8],0.375 ± 0.078
same,promoter activity interaction Z-score,[5]; [9],0.214 ± 0.35
same,promoter activity interaction Z-score,[5]; [10],0.423 ± 0.27
same,promoter activity interaction Z-score,[5]; [11],0.406 ± 0.057
same,promoter activity interaction Z-score,[5]; [12],0.674 ± 0.55
same,promoter activity interaction Z-score,[5]; [13],-0.0996 ± 0.54
same,promoter activity interaction Z-score,[5]; [14],0.374 ± 0.39
same,promoter activity interaction Z-score,[5]; [15],0.814 ± 0.61
same,promoter activity interaction Z-score,[5]; [16],0.416 ± 0.24
same,promoter activity interaction Z-score,[5]; [17],-0.53 ± 0.44
same,promoter activity interaction Z-score,[5]; [18],0.48 ± 0.31
same,promoter activity interaction Z-score,[5]; [19],0.422 ± 0.89
same,promoter activity interaction Z-score,[5]; [20],-0.214 ± 0.33
same,promoter activity interaction Z-score,[5]; [21],0.504 ± 0.37
same,promoter activity interaction Z-score,[5]; [22],0.258 ± 0.6
same,promoter activity interaction Z-score,[5]; [23],0.18 ± 0.19
same,promoter activity interaction Z-score,[6]; [8],-0.0504 ± 0.14
same,promoter activity interaction Z-score,[6]; [9],0.0857 ± 0.028
same,promoter activity interaction Z-score,[6]; [10],0.21 ± 0.1
same,promoter activity interaction Z-score,[6]; [11],0.0523 ± 0.26
same,promoter activity interaction Z-score,[6]; [12],0.0248 ± 0.062
same,promoter activity interaction Z-score,[6]; [13],0.0401 ± 0.18
same,promoter activity interaction Z-score,[6]; [14],-0.0238 ± 0.042
same,promoter activity interaction Z-score,[6]; [15],0.276 ± 0.16
same,promoter activity interaction Z-score,[6]; [16],0.0242 ± 0.039
same,promoter activity interaction Z-score,[6]; [17],0.138 ± 0.13
same,promoter activity interaction Z-score,[6]; [18],0.236 ± 0.22
same,promoter activity interaction Z-score,[6]; [19],0.165 ± 0.005
same,promoter activity interaction Z-score,[6]; [20],-0.166 ± 0.08
same,promoter activity interaction Z-score,[6]; [21],0.198 ± 0.063
same,promoter activity interaction Z-score,[6]; [22],-0.014 ± 0.063
same,promoter activity interaction Z-score,[6]; [23],-0.0376 ± 0.072
same,promoter activity interaction Z-score,[7]; [8],0.313 ± 0.44
same,promoter activity interaction Z-score,[7]; [9],0.0546 ± 1.2
same,promoter activity interaction Z-score,[7]; [10],0.212 ± 0.98
same,promoter activity interaction Z-score,[7]; [11],0.135 ± 0.81
same,promoter activity interaction Z-score,[7]; [12],0.112 ± 0.076
same,promoter activity interaction Z-score,[7]; [13],-0.214 ± 1.4
same,promoter activity interaction Z-score,[7]; [14],-0.155 ± 0.64
same,promoter activity interaction Z-score,[7]; [15],0.18 ± 2
same,promoter activity interaction Z-score,[7]; [16],-0.564 ± 0.81
same,promoter activity interaction Z-score,[7]; [17],-0.365 ± 0.86
same,promoter activity interaction Z-score,[7]; [18],0.568 ± 0.35
same,promoter activity interaction Z-score,[7]; [19],0.574 ± 0.065
same,promoter activity interaction Z-score,[7]; [20],-0.539 ± 0.4
same,promoter activity interaction Z-score,[7]; [21],0.431 ± 0.064
same,promoter activity interaction Z-score,[7]; [22],-0.613 ± 0.62
same,promoter activity interaction Z-score,[7]; [23],0.378 ± 0.96

# — the supplement of paper PMC12282887
